Data reported in publication doi:10.1101/2024.03.05.583629.

The sequences below were run against pT7_6His-AlfaTag-ZIF268 (human, UniProt P18146 335-423) (assay: PADIT-seq). Details: dsDNA, one strand shown.

Sequence | binding signal [log2FC]
CTCGAGGATATCAAGATCTGGCCTCGGCGCGTAGGCGGGAACCTCTAGCTAGCCGACTCACTATAGGGATAATCGCCCTGAGCAAAGACC | 3.65 ± 0.0875
CTCGAGGATATCAAGATCTGGCCTCGGCGCGTGGATTGGAACCTCTAGCTAGCCGACTCACTATAGGGATAATCGCCCTGAGCAAAGACC | 0.000823 ± 0.102
CTCGAGGATATCAAGATCTGGCCTCGGCGCGGAGGCGGGAACCTCTAGCTAGCCGACTCACTATAGGGATAATCGCCCTGAGCAAAGACC | 1.88 ± 0.11
CTCGAGGATATCAAGATCTGGCCTCGGCGCGCCCGCGGGAACCTCTAGCTAGCCGACTCACTATAGGGATAATCGCCCTGAGCAAAGACC | 0.783 ± 0.131
CTCGAGGATATCAAGATCTGGCCTCGGCGGCCCACGCGGAACCTCTAGCTAGCCGACTCACTATAGGGATAATCGCCCTGAGCAAAGACC | 0.55 ± 0.0922
CTCGAGGATATCAAGATCTGGCCTCGGCGGTTGGGCGGGAACCTCTAGCTAGCCGACTCACTATAGGGATAATCGCCCTGAGCAAAGACC | 0.0831 ± 0.0849
CTCGAGGATATCAAGATCTGGCCTCGGCCGCCCAAACGGAACCTCTAGCTAGCCGACTCACTATAGGGATAATCGCCCTGAGCAAAGACC | 0.0706 ± 0.0989
CTCGAGGATATCAAGATCTGGCCTCGGCATACCACGCGGAACCTCTAGCTAGCCGACTCACTATAGGGATAATCGCCCTGAGCAAAGACC | 0.123 ± 0.0818
CTCGAGGATATCAAGATCTGGCCTCGGCCGCCCAAGTGGAACCTCTAGCTAGCCGACTCACTATAGGGATAATCGCCCTGAGCAAAGACC | 0.0066 ± 0.0917
CTCGAGGATATCAAGATCTGGCCTCGGCCGCATGCGCGGAACCTCTAGCTAGCCGACTCACTATAGGGATAATCGCCCTGAGCAAAGACC | 0.0876 ± 0.0884
CTCGAGGATATCAAGATCTGGCCTCGGCGCGTGGGTAGGAACCTCTAGCTAGCCGACTCACTATAGGGATAATCGCCCTGAGCAAAGACC | 1.97 ± 0.0958
CTCGAGGATATCAAGATCTGGCCTCGGCGCGTGCGCGGGAACCTCTAGCTAGCCGACTCACTATAGGGATAATCGCCCTGAGCAAAGACC | 0.264 ± 0.107
CTCGAGGATATCAAGATCTGGCCTCGGCCACCCACGCGGAACCTCTAGCTAGCCGACTCACTATAGGGATAATCGCCCTGAGCAAAGACC | 2.1 ± 0.135
CTCGAGGATATCAAGATCTGGCCTCGGCGACTGGGCGGGAACCTCTAGCTAGCCGACTCACTATAGGGATAATCGCCCTGAGCAAAGACC | 0.0505 ± 0.0931
CTCGAGGATATCAAGATCTGGCCTCGGCCGCCCATACGGAACCTCTAGCTAGCCGACTCACTATAGGGATAATCGCCCTGAGCAAAGACC | 0.364 ± 0.092
CTCGAGGATATCAAGATCTGGCCTCGGCGCGTGGGCCGGAACCTCTAGCTAGCCGACTCACTATAGGGATAATCGCCCTGAGCAAAGACC | 2.26 ± 0.0976
CTCGAGGATATCAAGATCTGGCCTCGGCGCGTGGGCAGGAACCTCTAGCTAGCCGACTCACTATAGGGATAATCGCCCTGAGCAAAGACC | 2.8 ± 0.0823
CTCGAGGATATCAAGATCTGGCCTCGGCACCTGGGCGGGAACCTCTAGCTAGCCGACTCACTATAGGGATAATCGCCCTGAGCAAAGACC | 0.068 ± 0.0997
CTCGAGGATATCAAGATCTGGCCTCGGCCGCCCACGGGGAACCTCTAGCTAGCCGACTCACTATAGGGATAATCGCCCTGAGCAAAGACC | 1.11 ± 0.0917
CTCGAGGATATCAAGATCTGGCCTCGGCCTCCCACGCGGAACCTCTAGCTAGCCGACTCACTATAGGGATAATCGCCCTGAGCAAAGACC | 1.28 ± 0.0958

Sequence | binding signal [log2FC]
CTCGAGGATATCAAGATCTGGCCTCGGCGCGTGGAGGGGAACCTCTAGCTAGCCGACTCACTATAGGGATAATCGCCCTGAGCAAAGACC | 0.222 ± 0.116
CTCGAGGATATCAAGATCTGGCCTCGGCGCGTGGCAAGGAACCTCTAGCTAGCCGACTCACTATAGGGATAATCGCCCTGAGCAAAGACC | 0.0121 ± 0.1
CTCGAGGATATCAAGATCTGGCCTCGGCCGCCCGCGCGGAACCTCTAGCTAGCCGACTCACTATAGGGATAATCGCCCTGAGCAAAGACC | 0.122 ± 0.126
CTCGAGGATATCAAGATCTGGCCTCGGCCGCCCAGATGGAACCTCTAGCTAGCCGACTCACTATAGGGATAATCGCCCTGAGCAAAGACC | 0.0137 ± 0.113
CTCGAGGATATCAAGATCTGGCCTCGGCCGCCCACAGGGAACCTCTAGCTAGCCGACTCACTATAGGGATAATCGCCCTGAGCAAAGACC | 0.494 ± 0.158
CTCGAGGATATCAAGATCTGGCCTCGGCGCGTGGTTTGGAACCTCTAGCTAGCCGACTCACTATAGGGATAATCGCCCTGAGCAAAGACC | 0.236 ± 0.101
CTCGAGGATATCAAGATCTGGCCTCGGCCGCCCACGAGGAACCTCTAGCTAGCCGACTCACTATAGGGATAATCGCCCTGAGCAAAGACC | 0.778 ± 0.094
CTCGAGGATATCAAGATCTGGCCTCGGCCGCCCCCGCGGAACCTCTAGCTAGCCGACTCACTATAGGGATAATCGCCCTGAGCAAAGACC | 1.56 ± 0.0899
CTCGAGGATATCAAGATCTGGCCTCGGCGCGTGGTTGGGAACCTCTAGCTAGCCGACTCACTATAGGGATAATCGCCCTGAGCAAAGACC | 0.34 ± 0.0919
CTCGAGGATATCAAGATCTGGCCTCGGCGGATGGGCGGGAACCTCTAGCTAGCCGACTCACTATAGGGATAATCGCCCTGAGCAAAGACC | 0.0532 ± 0.0937
CTCGAGGATATCAAGATCTGGCCTCGGCGCGTGGAAAGGAACCTCTAGCTAGCCGACTCACTATAGGGATAATCGCCCTGAGCAAAGACC | 0.108 ± 0.113
CTCGAGGATATCAAGATCTGGCCTCGGCCGCCCACCCGGAACCTCTAGCTAGCCGACTCACTATAGGGATAATCGCCCTGAGCAAAGACC | 0.112 ± 0.113
CTCGAGGATATCAAGATCTGGCCTCGGCGCGTGGGGGGGAACCTCTAGCTAGCCGACTCACTATAGGGATAATCGCCCTGAGCAAAGACC | 1.28 ± 0.104
CTCGAGGATATCAAGATCTGGCCTCGGCAAGTGGGCGGGAACCTCTAGCTAGCCGACTCACTATAGGGATAATCGCCCTGAGCAAAGACC | 2.06 ± 0.0801
CTCGAGGATATCAAGATCTGGCCTCGGCTACCCACGCGGAACCTCTAGCTAGCCGACTCACTATAGGGATAATCGCCCTGAGCAAAGACC | 0.362 ± 0.0981
CTCGAGGATATCAAGATCTGGCCTCGGCGCGTGGCGCGGAACCTCTAGCTAGCCGACTCACTATAGGGATAATCGCCCTGAGCAAAGACC | 0.0413 ± 0.108
CTCGAGGATATCAAGATCTGGCCTCGGCGCGCGTGCGGGAACCTCTAGCTAGCCGACTCACTATAGGGATAATCGCCCTGAGCAAAGACC | 0.0362 ± 0.119
CTCGAGGATATCAAGATCTGGCCTCGGCGCGTGGCTCGGAACCTCTAGCTAGCCGACTCACTATAGGGATAATCGCCCTGAGCAAAGACC | 0.122 ± 0.1
CTCGAGGATATCAAGATCTGGCCTCGGCTTCCCACGCGGAACCTCTAGCTAGCCGACTCACTATAGGGATAATCGCCCTGAGCAAAGACC | 0.363 ± 0.0983
